Source: PubChem BioAssay
Hits are enriched below; roughly 2.8% of the tested compounds scored in any of these assays.
MITF TRPM1 inh: MITF TRPM1 promoter inhibition in SK-MEL-5 cells. SK-MEL-5 TRPM1 promoter luciferase, 24 h. inhibition, % at 12.5 µM. 0.83% of 330,000 active;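 active = mean inhibition across replicates of 60% or more, whatever share of single replicates reaches that level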
Peg3 prom inh: reduces Peg3 promoter-driven luciferase expression in HeLa; HeLa PEG-Prom luciferase reporter, luminescence, overnight; inhibition, % at 20 µM; 1.7% of 360,000 active;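 active = inhibition of at least 50% at 20 µM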
LMP1 NFkB inh: Epstein-Barr LMP1 NF-kappaB reporter inhibition. inhibition, % at 12.5 µM. AID 504558. LMP1-induced NF-kappaB luciferase reporter cells, luminescence. 0.69% of 350,000 active; in the data active = inhibition above about 41%
HIF-2a block: inhibitors of HIF-2a | inhibition, % at 18.8 µM | AID 624352 | 0.72% of 360,000 active | 786-0 RCC cells HIF-2a reporter, luciferase luminescence, overnight;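 active = inhibition of the luminescence signal of 40% or more relative to plate controls, in a single-dose primary screen at 18.75 µM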
Shn3 3UTR inh: inhibitors of Schnurri-3 3'UTR reporter in osteoblasts; Clone20 osteoblast Shn3 3'UTR firefly luciferase, 24 h; inhibition, % at 12.5 µM; 0.52% of 360,000 active; AID 588674;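 active = mean inhibition of at least 75% with every replicate also reaching 75%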
PAX8 inh HTS: PAX8 transcriptional activity inhibition. inhibition, % at 12.6 µM. RMG-I TPO-luciferase reporter, SteadyGlo, 24 h. 1.2% of 360,000 active;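 active = mean replicate inhibition at least 60% with every replicate also reaching 60%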;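 note: luciferase light reporting Pax8 driven TPO promoter activity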
A number is an active result; – = inactive; · = no result shown.

SMILES	MITF TRPM1 inh	Peg3 prom inh	LMP1 NFkB inh	HIF-2a block	Shn3 3UTR inh	PAX8 inh HTS
COc1ccc(C(=O)OCC(=O)c2c[nH]c3ccccc23)cc1OC	–	–	67	–	–	–
C[C@@H]1CCCCO[C@@H](CN(C)C(=O)C2CCCCC2)[C@H](C)CN([C@H](C)CO)C(=O)c2cc(NC(=O)c3ccncc3)ccc2O1	·	·	·	·	·	–
COc1ccc(OCCCC(=O)NC(C)c2ccccc2)cc1 (stereo not given)	–	–	–	–	–	·
CN(C)C(=O)c1ccc(-c2ccc(C3[C@@H]4CN(Cc5nccs5)C[C@H]3N4)cc2)cc1 (stereo not given in full)	·	·	·	·	·	–
COc1cccc(C(=O)Nc2ccc3c(c2)C(=O)N(C)[C@@H]2CC[C@@H](CC(=O)NCc4ccccc4F)O[C@@H]2CO3)c1	·	·	·	·	·	–
CCC(=O)NC(c1ccco1)c1cc(Cl)c2cccnc2c1O (stereo not given)	–	–	–	–	–	85
COc1ccc(-c2ccc(C#N)c(SCC(=O)Nc3sc4c(c3C#N)CCC4)n2)cc1OC	–	75	–	–	–	·
Cc1nnnn1/C(=C\c1ccccc1)C(=O)OCC(=O)NC1CCCCC1	–	76	–	–	–	–
CC1=NOC(=O)/C1=C\c1ccc(-c2ccc(Br)cc2)o1	79	89	–	–	–	–
COc1cc2[nH]c(=O)n(CCCCCC(=O)N3CC=C(c4ccccc4)CC3)c(=O)c2cc1OC	–	70	–	–	–	–
COCCNC(=O)C[C@@H]1CC[C@@H]2[C@H](COC[C@@H](O)CN2C(=O)Nc2ccc3c(c2)OCO3)O1	·	·	·	·	·	–
Cc1ccc(-n2ncc3c(N4CCCC4)ncnc32)c(C)c1	–	–	–	–	–	–
N=c1oc2ccccc2cc1C(=O)Nc1ccc(F)cc1	–	–	–	–	–	–
N=c1c(-c2nc3ccccc3[nH]2)cc(C(=O)c2cccs2)nn1-c1ccccc1	–	–	42	–	–	·
Cc1cnc(NC(=O)CCCc2nc3ccccc3s2)s1	–	98	–	–	–	·
Oc1ccc(C[C@H]2CNC(=S)N2C[C@H]2CCCN2C[C@H](Cc2ccccc2)N2C[C@H](Cc3ccc(O)cc3)N(CC3CCCCCC3)C2=S)cc1	·	75.7	·	–	–	–
Cc1cc(Nc2cc(Cl)nc(Sc3ccc(NC(=O)C4CC4)cc3)n2)n[nH]1	–	–	–	–	–	74.8
COC(=O)C[C@@H]1C[C@H]2c3cc(NC(=O)c4ccc5c(c4)OCO5)ccc3O[C@H]2[C@H](CO)O1	·	·	·	·	·	–
O=C(C1CCOCC1)N1CC(=O)N2[C@H](CO)[C@H](c3ccc(C#CC4CC4)cc3)[C@@H]2C1	·	·	·	·	·	–
CC(C)Oc1ccc(C(=O)Nc2nc3ccccc3[nH]2)cc1	79.7	–	69.9	55.0	–	68.3
Cc1ccc(C(c2cc(Cl)c3cccnc3c2O)N2CCN(C)CC2)cc1 (stereo not given)	–	–	–	43.2	–	·
Cc1cc(C[n+]2cc(Br)ccc2N)c2ncccc2c1	–	–	–	–	92	–
CCNC(=O)[C@H]1[C@H](CO)[C@H]2Cn3c(ccc(-c4ccccc4F)c3=O)[C@@H]1N2Cc1cccnc1	·	·	·	·	·	–
Cc1onc(-c2ccccc2)c1-c1csc(N/N=C/c2ccccc2Cl)n1	–	–	–	–	–	–
C[C@H](CO)N1C[C@H](C)[C@H](CN(C)S(=O)(=O)c2ccc(F)cc2)OCCCC[C@H](C)Oc2ccc(NC(=O)NC3CCCCC3)cc2C1=O	·	·	·	·	·	–
SMILES	MITF TRPM1 inh	Peg3 prom inh	LMP1 NFkB inh	HIF-2a block	Shn3 3UTR inh	PAX8 inh HTS
Cc1ccc(CNC(=O)c2oc3ccc(S(=O)(=O)N4CCC5(CC4)OCCO5)cc3c2C)cc1	–	51	–	–	–	–
COc1ccccc1S(=O)(=O)N1CC[C@@H]2[C@@H](CO)Nc3ccc(-c4ccccc4)cc3[C@@H]21	·	·	·	·	·	70
COC(=O)[C@@]12C[C@@H](CC(=O)N3CCN(C(=O)c4ccco4)CC3)C(=O)N(Cc3ccc4c(c3)OCO4)C1=CCC(C)(C)C2	·	·	·	–	·	–
Cc1cccc(NC(=S)N/N=C/c2ccc(Cl)c([N+](=O)[O-])c2)c1	–	62.5	–	–	–	–
COc1ccc2c3c([nH]c2c1)[C@@H](CO)N(C(=O)Nc1ccc(F)cc1)CC31CN(S(=O)(=O)c2ccc(C)cc2)C1	·	·	·	·	·	68
COc1cccc(OC)c1C(=O)NCCc1ccccc1	–	–	–	–	–	–
COc1ccc(CN(C)CC(O)COC(c2ccc(OC)cc2)c2ccc(OC)cc2)cc1 (stereo not given)	–	–	–	–	–	–
Cc1noc(C)c1NC(=O)Nc1ccc2c(c1)CC(=O)N([C@H](C)CO)C[C@@H](C)[C@@H](CN(C)C(=O)NC1CCCCC1)O2	·	·	·	·	·	–
N/C(=N\OC(=O)c1ccc(Cl)cc1[N+](=O)[O-])c1ccccn1	–	–	–	–	–	–
Cc1c(C(C)C)c(=O)n(-c2ccc(S(=O)(=O)N3CCOCC3)cc2)n1C	–	–	–	–	–	–
CCC1CCCCN1C(=O)c1cc(COc2ccc3ncccc3c2)on1 (stereo not given)	–	–	–	–	87.7	–
CC(C)CC(=O)/C=C/n1c(=S)oc2ccccc21	76	107	66	91	97	–
Cc1cccc(C)c1NC(=S)Nc1c(C)n(C)n(-c2ccccc2)c1=O	–	–	–	–	–	76
C[C@@H]1CN([C@@H](C)CO)C(=O)CCCn2cc(nn2)CO[C@@H]1CN(C)Cc1ccc(C(=O)Nc2ccccc2N)cc1	·	·	·	·	·	–
C[C@H](CO)N1C[C@H](C)[C@H](CN(C)C(=O)Nc2ccccc2)Oc2ccc(NC(=O)NC3CCCCC3)cc2CC1=O	·	·	·	·	·	–
O=C(NCc1ccc(F)cc1)C(c1ccccc1)c1ccccc1	–	–	–	–	–	–
CC1(C)Cc2c(c(N3CCOCC3)nc3snc(Br)c23)CO1	–	92	–	–	–	–
CCOCc1c(C(=O)NC2=Nc3ccccc3NC(CC)=C2C(=O)OCC)oc2ccccc12	–	65.5	–	–	–	79.6
CS(=O)(=O)c1ccc(NC(=O)c2cccc(-n3cnnn3)c2)cc1	–	–	–	–	–	–
